Measured values reported in paper PMC5540273 (PLoS ONE, 2017).

Tests used:
YANK2 = system: T1, YANK2
T1 construct: gene STK32B

AAK1 = settings: concentration: 1 μM, replicates: in singlicate; n = 1
ABL1-nonphosphorylated = settings: concentration: 1 μM, replicates: in singlicate; n = 1
ABL1-phosphorylated = settings: concentration: 1 μM, replicates: in singlicate; n = 1
ABL2 = settings: concentration: 1 μM, replicates: in singlicate; n = 1
ACVR1B = settings: concentration: 1 μM, replicates: in singlicate; n = 1
ACVR1 = settings: concentration: 1 μM, replicates: in singlicate; n = 1
ACVR2A = settings: concentration: 1 μM, replicates: in singlicate; n = 1
ACVR2B = settings: concentration: 1 μM, replicates: in singlicate; n = 1
ACVRL1 = settings: concentration: 1 μM, replicates: in singlicate; n = 1
ADCK3 = system: T2, ADCK3; settings: concentration: 1 μM, replicates: in singlicate; n = 1
T2 construct: gene CABC1

ADCK4 = settings: concentration: 1 μM, replicates: in singlicate; n = 1
AKT1 = settings: concentration: 1 μM, replicates: in singlicate; n = 1
AKT2 = settings: concentration: 1 μM, replicates: in singlicate; n = 1
AKT3 = settings: concentration: 1 μM, replicates: in singlicate; n = 1
ALK = settings: concentration: 1 μM, replicates: in singlicate; n = 1
p38-alpha = system: T3, p38-alpha
T3 construct: gene MAPK14

YSK4 = system: T4, YSK4
T4 construct: gene MAP3K19

p38-beta = system: T5, p38-beta
T5 construct: gene MAPK11
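Wherever %Inh is given: KINOMEscan kinase panel screen.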
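Wherever Kd is given: kd values determined as follow-up on hits from a single-replicate KINOMEscan panel screen.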

| SMILES | Kd (YANK2) [nM] | %Inh (AAK1) [%] | %Inh (ABL1-nonphosphorylated) [%] | %Inh (ABL1-phosphorylated) [%] | %Inh (ABL2) [%] | %Inh (ACVR1B) [%] | %Inh (ACVR1) [%] | %Inh (ACVR2A) [%] | %Inh (ACVR2B) [%] | %Inh (ACVRL1) [%] | %Inh (ADCK3) [%] | %Inh (ADCK4) [%] | %Inh (AKT1) [%] | %Inh (AKT2) [%] | %Inh (AKT3) [%] | %Inh (ALK) [%] | Kd (p38-alpha) [nM] | Kd (YSK4) [nM] | Kd (p38-beta) [nM] | Kd (ZAK) [nM] |
| --- | --- | --- | --- | --- | --- | --- | --- | --- | --- | --- | --- | --- | --- | --- | --- | --- | --- | --- | --- | --- |
| CNc1nc(-c2ccc3c(N)n[nH]c3c2)cc(N2C[C@@H](C(=O)Nc3ccccc3)CC[C@H]2C)n1 [GSK2298859] | 220 | 12 | 1 | 0 | 2 | 0 | 0 | 0 | 12 | 0 | 22 | 26 | 0 | 2 | 0 | 3 | – | – | – | – |
| Fc1ccc(-c2nc3n(c2-c2ccncc2)CCS3)cc1 [GI98581] | – | 1 | 0 | 0 | 9 | 15 | 0 | 0 | 20 | 0 | 13 | 23 | 0 | 13 | 9 | 28 | 130 | – | – | – |
| CNc1cc(-c2ccc3c(N)n[nH]c3c2)nc(N)n1 [GSK2224810] | – | 64 | 0 | 0 | 0 | 21 | 29 | 43 | 56 | 0 | 13 | 13 | 0 | 0 | 0 | 5 | – | – | – | – |
| COc1ccc(-c2coc3ccc(-c4nnc(C)o4)cc23)cc1 | – | 0 | 32 | 7 | 0 | 12 | 0 | 5 | 0 | 27 | 9 | 0 | 8 | 0 | 2 | 0 | – | – | – | – |
| O=C1NC(=O)C(c2ccc(Cl)cc2)=C1Nc1cccc(Cl)c1 [SB-317651] | – | 0 | 47 | 0 | 0 | 0 | 0 | 0 | 0 | 16 | 17 | 0 | 0 | 5 | 0 | 0 | – | – | – | – |
| COC(=O)C(Cc1ccccc1)NC(=O)NC1CCN(c2ccnc(Nc3ccc(F)cc3)n2)C1 (stereo not shown) [GSK1379714] | – | 0 | 0 | 0 | 0 | 0 | 6 | 0 | 6 | 0 | 21 | 36 | 0 | 0 | 0 | 0 | – | 1400 | – | – |
| COc1cccc(NC(=O)Nc2ccc(C)c(-c3ccc(C(=O)Nc4ccncc4)cc3)c2)c1 [GSK1398474] | – | 0 | 4 | 0 | 21 | 0 | 0 | 0 | 12 | 0 | 30 | 12 | 0 | 16 | 0 | 23 | – | – | – | – |
| Nc1cccc(-c2ccc3c(N)n[nH]c3c2)n1 [GSK2192730] | – | 56 | 10 | 0 | 0 | 0 | 0 | 0 | 9 | 0 | 1 | 0 | 0 | 0 | 0 | 21 | – | 130 | – | – |
| COc1nccc(-c2c(-c3ccc(F)cc3)ncn2CCCN2CCOCC2)n1 [SB-282852] | – | 0 | 55 | 41 | 49 | 0 | 0 | 0 | 0 | 0 | 0 | 18 | 0 | 3 | 3 | 25 | 160 | – | – | – |
| O=C(Nc1n[nH]c2nc(-c3cccs3)c(Br)cc12)C1CC1 [SB-735297] | – | 10 | 52 | 30 | 0 | 0 | 27 | 0 | 0 | 0 | 0 | 0 | 0 | 0 | 0 | 0 | – | 200 | – | – |
| Cc1ccc(NC(=O)Nc2ccccc2F)cc1-c1ccc(C(=O)Nc2ccncc2)cc1 [GSK1398477] | – | 28 | 7 | 0 | 31 | 3 | 32 | 21 | 14 | 5 | 22 | 25 | 0 | 22 | 0 | 25 | – | 1500 | – | – |
| COC(=O)c1cccc(NC(=O)NC2CCN(c3ccnc(Nc4ccc(F)cc4)n3)C2)c1 (stereo not shown) [GSK1379725] | – | 0 | 0 | 0 | 5 | 0 | 0 | 0 | 0 | 0 | 4 | 23 | 0 | 0 | 0 | 17 | – | – | – | – |
| Nc1nccc(-c2c(-c3ccc(F)cc3)ncn2C2CCN(Cc3ccccc3)CC2)n1 [SB-219980] | – | 0 | 0 | 0 | 0 | 0 | 7 | 0 | 0 | 9 | 0 | 55 | 15 | 0 | 0 | 16 | 46 | – | – | – |
| c1ccc(-c2ccnc3[nH]ccc23)cc1 [SB-693578] | – | 68 | 0 | 4 | 16 | 0 | 0 | 0 | 0 | 0 | 6 | 40 | 0 | 6 | 0 | 33 | – | 470 | – | – |
| O=c1cc(N2CCOCC2)nc2n(Cc3ccccc3F)ccn12 [GSK2297428] | – | 5 | 0 | 0 | 8 | 0 | 0 | 0 | 0 | 0 | 13 | 8 | 0 | 0 | 0 | 0 | – | – | – | – |
| FC(F)(F)c1ccccc1-c1cc(-c2c[nH]nc2-c2ccccn2)ccn1 [GW679396] | – | 21 | 0 | 0 | 1 | 0 | 0 | 3 | 17 | 0 | 4 | 0 | 0 | 7 | 16 | 18 | 310 | – | – | – |
| CCCCc1nn2ncccc2c1-c1ccnc(NC2CC2)n1 [GW684374] | – | 14 | 0 | 0 | 0 | 0 | 2 | 0 | 0 | 0 | 61 | 38 | 0 | 0 | 0 | 17 | – | – | – | – |
| COC(=O)c1cccc(NC(=O)NC2CCN(c3ccnc(Nc4ccc(OC)cc4)n3)C2)c1 (stereo not shown) [GSK1379746] | – | 18 | 0 | 0 | 13 | 0 | 41 | 0 | 0 | 0 | 18 | 52 | 0 | 11 | 0 | 20 | – | – | – | – |
| CS(=O)(=O)CCNCc1nc(-c2ccc3ncnc(Nc4ccc(OCc5ccccc5)c(Cl)c4)c3c2)cs1.Cl [GW582764] | – | 0 | 0 | 0 | 21 | 0 | 0 | 17 | 0 | 0 | 9 | 45 | 0 | 31 | 0 | 35 | – | – | – | – |
| CNC(=O)c1ccc(C)c(-n2c(C)cc(OCc3ccc(F)cc3F)c(Br)c2=O)c1 | – | 0 | 0 | 0 | 0 | 7 | 0 | 0 | 2 | 0 | 0 | 0 | 0 | 2 | 0 | 0 | – | – | 120 | – |
| COc1ccc2cc(-c3nc(-c4ccccc4C(C)C)[nH]c3-c3ccncc3)ccc2c1 [SB-660566] | – | 20 | 0 | 3 | 8 | 74 | 17 | 0 | 0 | 34 | 5 | 17 | 0 | 41 | 0 | 38 | – | – | – | – |
| Cn1cncc1C(=O)NC1CCN(c2ccnc(Nc3ccc(F)cc3)n2)C1 (stereo not shown) [GSK1379717] | – | 31 | 0 | 4 | 0 | 0 | 24 | 24 | 2 | 0 | 2 | 26 | 0 | 0 | 0 | 0 | – | – | – | > 10000 |
| Cc1ccc(NC(=O)Nc2ccc(Cl)c(C(F)(F)F)c2)cc1-c1ccc(C(=O)Nc2ccncc2)cc1 [GSK1398470] | – | 3 | 1 | 0 | 34 | 5 | 1 | 0 | 0 | 0 | 14 | 2 | 0 | 16 | 0 | 0 | 310 | – | 90 | – |
| Cc1ccccc1-c1cc(-c2c[nH]nc2-c2ccccn2)ccn1 [GW680061] | – | 0 | 0 | 0 | 17 | 0 | 9 | 0 | 0 | 0 | 1 | 12 | 0 | 3 | 0 | 22 | 130 | – | – | – |
| COc1ccc(CSc2nnc(-c3ccc4nccn4c3)o2)cc1C(F)(F)F | – | 16 | 28 | 13 | 21 | 23 | 0 | 7 | 15 | 21 | 6 | 6 | 13 | 4 | 44 | 29 | – | 22 | – | – |
